Source: PubChem BioAssay
The source made the active and inactive calls.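 How the source made its calls, unless noted: active means visually confirmed hit in the image check and inhibition above 20%; inconclusive means visually confirmed hit but inhibition not above 20%; inactive means no visual hit in the image check.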

What was measured:
[1] = inhibitors of TNFa-induced NFkB p65 translocation, primary screen, imaging, HUVEC, MLSMR starter and 10KST1 sets (AID 438;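 active means inhibition above 20% together with a positive visual image hit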;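 further: compound added about 3h40 before a 20 min TNFalpha stimulation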;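 on inhibition: signal is the nuclear over cytoplasmic p65 intensity ratio per well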); conditions: HUVEC TNFa-induced p65 nuclear translocation; cell count: measured here: nuclei count (cytotoxicity indicator), at 2.08 µM; inhibition: at 2 µM, stronger effect = higher value, 0% TNFa-plus-vehicle, 100% no-TNFa wells
[2] = reduction of polyQ htt aggregates in cells – imaging, exon1htt(103Q)mCFP cells, high-content imaging, primary screen (AID 483;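 active means visual image review flags a hit and inhibition of aggregation exceeds 20%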;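 further: compound exposure lasted 3 days before fixation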;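 on nuclei count: percent of the per-plate median nuclei count of sample wells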); conditions: exon1htt(103Q)mCFP cell line, aggregate imaging, at 2 µM; inhibition of aggregation: stronger effect = higher value; nuclei count: measured here: cell count, toxicity
[3] = endothelial E-selectin expression blockers – imaging, HUVEC, immunofluorescence, MLSMR starter and 10KST1 sets, primary screen (AID 487); conditions: HUVEC TNFalpha-induced E-selectin immunofluorescence imaging, at 2 µM; inhibition: stronger effect = higher value; nuclei count: measured here: cell number, toxicity;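 on inhibition: signal is fraction of cell area covered by stained E-selectin grains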;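 on nuclei count: 100% = median nuclei count of all wells on the same plate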
[4] = biological target: Voltage-gated potassium channel subunit beta-2 (Rattus norvegicus) (UniProt P62483); experiment: inhibitors of rat Kvbeta2 reductase activity – biochemical, NADPH fluorescence, primary screen (AID 622;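 active means fluorescence slope higher than the sample average by over 3 SD, cut at about -0.22 in these data, passing the limit was not always enough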;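 further: slope of raw intensity against log time taken from 70 to 1610 s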); conditions: recombinant KvBeta, 4-cyanobenzaldehyde reduction, at 10 µM, stronger effect = higher value
Sequence of Voltage-gated potassium channel subunit beta-2 (Rattus norvegicus) (P62483 whole entry, looked up): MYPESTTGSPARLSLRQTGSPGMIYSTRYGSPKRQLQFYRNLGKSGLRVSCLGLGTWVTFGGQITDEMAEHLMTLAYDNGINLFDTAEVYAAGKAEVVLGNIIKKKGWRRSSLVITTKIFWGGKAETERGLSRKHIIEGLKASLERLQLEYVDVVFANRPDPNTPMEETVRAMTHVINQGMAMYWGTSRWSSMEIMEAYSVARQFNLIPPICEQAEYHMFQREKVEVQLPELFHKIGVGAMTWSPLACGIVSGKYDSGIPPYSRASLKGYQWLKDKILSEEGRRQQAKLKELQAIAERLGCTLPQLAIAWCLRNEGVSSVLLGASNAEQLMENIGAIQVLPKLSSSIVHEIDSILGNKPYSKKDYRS

[5] = biological target: Voltage-gated potassium channel subunit beta-2 (Rattus norvegicus) (UniProt P62483); experiment: enhancers of rat Kvbeta2 NADPH turnover – biochemical, NADPH fluorescence, primary screen (AID 623;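 active means NADPH fluorescence slope more negative than the mean of all samples by about 3 SD, 99.7% confidence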;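 further: fluorescence intensity change per second fitted from 20 to 320 s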); conditions: Recombinant KvBeta, NADPH fluorescence decrease slope, 10 min; at 10 µM; stronger effect = lower value
[6] = biological target: Alpha-2C adrenergic receptor (Homo sapiens) (UniProt P18825); experiment: compounds altering alpha2C-coupled GIRK flux – cell-based, HEK293 alpha2C/GIRK1/2, thallium flux, primary screen (AID 624;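 active means fluorescence slope after compound addition differing from the mean of all screened samples at 99.7% confidence, in either direction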;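 further: slope of fluorescence ratio to pre-addition baseline per second over 15 to 24 s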); conditions: thallium flux BTC fluorescence, at 10 µM, actives lie on both sides
Sequence of Alpha-2C adrenergic receptor (Homo sapiens) (P18825 whole entry, looked up): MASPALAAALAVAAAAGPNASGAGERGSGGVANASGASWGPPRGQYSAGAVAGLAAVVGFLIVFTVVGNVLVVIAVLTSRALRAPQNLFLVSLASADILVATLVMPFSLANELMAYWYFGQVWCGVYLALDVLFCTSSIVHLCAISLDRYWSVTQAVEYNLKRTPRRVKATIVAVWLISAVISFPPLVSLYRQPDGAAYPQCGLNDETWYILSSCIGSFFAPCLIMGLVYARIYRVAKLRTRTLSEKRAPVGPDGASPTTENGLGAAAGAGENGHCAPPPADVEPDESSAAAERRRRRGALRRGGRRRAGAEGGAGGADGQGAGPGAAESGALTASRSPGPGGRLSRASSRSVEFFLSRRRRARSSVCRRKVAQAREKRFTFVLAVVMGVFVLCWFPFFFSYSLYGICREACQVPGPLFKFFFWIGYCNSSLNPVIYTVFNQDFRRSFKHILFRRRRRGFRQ

[7] = blockers of RIG-like receptor reporter activation – cell-based, Sendai virus stimulus, luciferase, 10K MLSCN set, TLR/RLR signaling modifier project, primary screen (AID 602276;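 active means inhibition at or above 50% at 10 µM; inactive means inhibition below 50%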;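 further: firefly luciferase from ISG56 promoter only with Renilla not read in this screen; 0% = Sendai virus plus DMSO and 100% = medium plus DMSO without virus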); conditions: HEK293 RL24 IRF3 luciferase reporter, at 10 µM, stronger effect = higher value
[8] = TLR3 IRF3 reporter activation blockers – cell-based, poly I:C stimulus, luciferase, 10K MLSCN set, primary screen (AID 602277;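 active means inhibition of the reporter signal at or above 50%; inactive means inhibition below 50%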); conditions: HEK293-TLR3 RL24 IRF3 luciferase reporter, at 10 µM, stronger effect = higher value

| Structure (SMILES) | cell count [1] | inhibition [1] | inhibition of aggregation [2] | nuclei count [2] | inhibition [3] | nuclei count [3] | fluorescence slope [4] | NADPH fluorescence slope [5] | slope [6] | inhibition [7] | inhibition [8] |
| --- | --- | --- | --- | --- | --- | --- | --- | --- | --- | --- | --- |
| Cc1cc(C)n2nc[n+](C)c2n1 | 685 | -12.9% (inactive) | -10% (inactive) | 103% | -17.6% (inactive) | 120% | -0.537 (inactive) | 3.6e-05 (inactive) | 0.0066 (inactive) | -6.03% (inactive) | -6.5% (inactive) |
| N#CC1=C(N)Oc2cc(O)ccc2C1C1CCCCC1 (centres undefined) | 527 | 0.6% (inactive) | 18.3% (inactive) | 103% | -33.8% (inactive) | 85.8% | -0.443 (inactive) | 1.3e-05 (inactive) | 0.00336 (inactive) | 14.1% (inactive) | 25.6% (inactive) |
| COc1ccc(NC(=O)N(C2CCCCC2)C2CCN(C(C)C)CC2)c(OC)c1 | 676 | -7.8% (inactive) | -12.8% (inactive) | 79.5% | -10.8% (inactive) | 109% | -0.518 (inactive) | 9.2e-06 (inactive) | 0.0051 (inactive) | 2.2% (inactive) | 15.1% (inactive) |
| O=C1CCNc2cc3ccccc3cc21 | 356 | 2.5% (inactive) | 32.4% (inactive) | 80.4% | 24.1% (inactive) | 99.3% | -0.472 (inactive) | -0.000147 (inactive) | 0.00661 (inactive) | 21.5% (inactive) | 32.3% (inactive) |
| COC(=O)c1cc(Br)c(=O)n(-c2ccc(OC)cc2)c1 | 542 | -0.5% (inactive) | -13.6% (inactive) | 108% | 25.8% (inactive) | 112% | -0.503 (inactive) | -3.9e-05 (inactive) | 0.00452 (inactive) | 12.6% (inactive) | 23.2% (inactive) |
| CC(=O)Nc1c2c(nn1-c1ccc(C)cc1C)CSC2 | 570 | 0.9% (inactive) | 9.6% (inactive) | 95.7% | 33.7% (inactive) | 103% | -0.562 (inactive) | -5.2e-05 (inactive) | 0.00674 (inactive) | -12.5% (inactive) | -10.7% (inactive) |
| O=C(CSc1ncnc2nc[nH]c12)c1ccc(Cl)cc1 | 728 | -12.4% (inactive) | 9.4% (inactive) | 101% | 5.4% (inactive) | 95% | -0.5 (inactive) | -1.4e-05 (inactive) | 0.00583 (inactive) | -2.82% (inactive) | -23.1% (inactive) |
| COc1cccc(C(=O)OCn2nnc3ccccc3c2=O)c1OC | 750 | -25% (inactive) | 21% (inactive) | 99.5% | -17.8% (inactive) | 103% | -0.441 (inactive) | -2.9e-05 (inactive) | 0.00547 (inactive) | 11.8% (inactive) | 28.8% (inactive) |
| CCOC(=O)C1=C(C)Nc2nnnn2C1c1ccc(OC)c(Br)c1 (centres undefined) | 635 | 5.8% (inactive) | -8.3% (inactive) | 94.6% | 2.7% (inactive) | 111% | -0.574 (inactive) | -1.5e-05 (inactive) | 0.00761 (inactive) | -20% (inactive) | -12.8% (inactive) |
| CN(C)c1ccc(NC(=O)Cn2cc3c(n2)CCCC3)cc1 | 757 | -11% (inactive) | 17.1% (inactive) | 101% | -27.2% (inactive) | 103% | -0.406 (inactive) | -4.3e-05 (inactive) | 0.00475 (inactive) | -2.34% (inactive) | -8.59% (inactive) |
| CCCN(C(=O)CSc1nnc(-c2ccoc2C)n1N)C1CCS(=O)(=O)C1 (centres undefined) | 468 | 11.7% (inactive) | -26.6% (inactive) | 116% | 30.6% (inactive) | 108% | -0.413 (inactive) | -8.5e-05 (inactive) | 0.00528 (inactive) | 15.7% (inactive) | 22.7% (inactive) |
| CCc1ccccc1-n1c(SCC(=O)N2CCCC2)nnc1-c1ccccn1 | 484 | 2.5% (inactive) | -5.8% (inactive) | 116% | -11.2% (inactive) | 104% | -0.524 (inactive) | 5e-05 (inactive) | 0.00548 (inactive) | -2.19% (inactive) | 4.38% (inactive) |
| Cc1ccc2cccc(SCC(=O)N3CCOCC3)c2n1 | 286 | -6.7% (inactive) | 28% (inactive) | 72.7% | -45.8% (inactive) | 105% | -0.327 (inactive) | 7.7e-06 (inactive) | 0.00384 (inactive) | 6.65% (inactive) | 31.6% (inactive) |
| COC(=O)c1ccc(CSc2nnc(-c3ccncc3)o2)o1 | 612 | -2.2% (inactive) | -8% (inactive) | 139% | -31.9% (inactive) | 114% | -0.596 (inactive) | -3.4e-05 (inactive) | 0.00373 (inactive) | 12% (inactive) | 13.9% (inactive) |
